Measurements reported in PMC5540273 (PLoS ONE, 2017).

Key:
Conditions in all cases: concentration: 1 μM, replicates: in singlicate; n = 1
STK16 = tested on: STK16
STK33 = tested on: STK33
STK35 = tested on: STK35
STK36 = tested on: STK36
STK39 = tested on: STK39
SYK = tested on: SYK
SgK110 = tested on: SgK110
TAK1 = tested on: T1, TAK1
T1 construct: gene MAP3K7

TAOK1 = tested on: TAOK1
TAOK2 = tested on: TAOK2
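Note: KINOMEscan kinase panel screen.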

| Structure (SMILES) | %Inh (STK16) [%] | %Inh (STK33) [%] | %Inh (STK35) [%] | %Inh (STK36) [%] | %Inh (STK39) [%] | %Inh (SYK) [%] | %Inh (SgK110) [%] | %Inh (TAK1) [%] | %Inh (TAOK1) [%] | %Inh (TAOK2) [%] |
| --- | --- | --- | --- | --- | --- | --- | --- | --- | --- | --- |
| Cc1cccc(-c2nc(Nc3cccc(C(N)=O)c3)c3ccccc3n2)n1 [GW876019] | 0 | 29 | 0 | 0 | 0 | 14 | 41 | 0 | 0 | 30 |
| CS(=O)(=O)c1ccc(-c2c(-c3ncn[nH]3)sc(N3CCOCC3)c2C#N)cc1 | 7 | 0 | 0 | 1 | 0 | 23 | 15 | 33 | 0 | 0 |
| Cn1ccc2ncnc(Oc3cccc(C(=O)Nc4ccccc4)c3)c21 | 0 | 7 | 0 | 0 | 0 | 2 | 0 | 13 | 0 | 0 |
| CN(C)CCN(C)C(=O)c1cc(-c2ccncc2)c(-c2ccc(Cl)c(O)c2)o1.Cl.Cl [SB-710397] | 4 | 0 | 0 | 0 | 33 | 17 | 6 | 0 | 0 | 0 |
| COC(=O)c1c(-c2ccccc2)c2cc(C(=O)O)ccc2c(=O)n1Cc1ccccc1 | 22 | 0 | 0 | 5 | 0 | 0 | 14 | 0 | 14 | 20 |
| Nc1nc(-c2nccs2)c(-c2ccnc3ccccc23)s1 [GW693542] | 32 | 0 | 0 | 0 | 10 | 24 | 13 | 0 | 0 | 0 |
| Fc1cccc(COc2nnc(-c3ccc4c(c3)CCO4)o2)c1 | 7 | 2 | 4 | 7 | 0 | 0 | 0 | 7 | 0 | 0 |
| COc1ccc(Nc2nccc(-c3cccc(NC(=O)c4cc5cc(F)ccc5[nH]4)c3)n2)cc1 [GSK1229782] | 22 | 5 | 0 | 0 | 4 | 49 | 0 | 64 | 2 | 0 |
| Cn1cncc1-c1ccc2ncnc(Nc3ccc(OCc4ccccc4)cc3)c2c1 [GW320571] | 5 | 20 | 10 | 0 | 7 | 0 | 0 | 0 | 0 | 0 |
| Cc1cccc(-c2nc(C)cc(Nc3ccncc3)n2)n1 [GSK257997] | 2 | 0 | 0 | 0 | 0 | 34 | 0 | 24 | 0 | 0 |
| COc1ccc2nc(-c3cccc(C)n3)nc(Nc3ccncc3)c2c1 [GSK204919] | 1 | 0 | 5 | 0 | 7 | 10 | 2 | 0 | 0 | 0 |
| COc1ccc(C2=C(Nc3cccc(C(=O)O)c3)C(=O)NC2=O)cc1 [SB-390765] | 10 | 0 | 13 | 22 | 0 | 25 | 0 | 21 | 28 | 28 |
| Cc1ccc(NC(=O)Nc2cccc(Cl)c2)cc1-c1ccc(C(=O)Nc2ccncc2)cc1 [GSK1398468] | 9 | 0 | 0 | 1 | 0 | 3 | 0 | 0 | 0 | 0 |
| Cc1nnc(-c2ccc3occ(-c4ccc(S(C)=O)cc4)c3c2)[nH]1 (stereo not drawn) | 11 | 0 | 22 | 3 | 0 | 0 | 0 | 7 | 0 | 0 |
| CC(C)(C)c1ccc(C(=O)Nc2cn3cc(-c4cccnc4)ccc3n2)cc1 | 27 | 6 | 0 | 4 | 0 | 0 | 0 | 11 | 0 | 2 |
| Clc1cc(Cl)cc(Nc2ccnc(Nc3cc(Cl)cc(Cl)c3)n2)c1 [GSK175726] | 24 | 0 | 0 | 39 | 2 | 12 | 0 | 18 | 44 | 6 |
| Nc1ncnc2[nH]c(-c3ccccc3)nc12 [AH5015] | 0 | 0 | 0 | 4 | 0 | 10 | 0 | 0 | 7 | 0 |
| O=C(O)COc1ncnc2cc(-c3ccc4[nH]ncc4c3)sc12 | 12 | 0 | 0 | 0 | 0 | 0 | 0 | 28 | 0 | 0 |
